# The whole screen tested about 330,000 compounds, of which about 1,900 (0.58%) were called active. Roughly 4% stayed inconclusive and do not appear here. Only a sample is shown. Measured potencies and affinities stand elsewhere. A number with no mark means an inactive call. Cut-off read from the data, not from the text of the source: inconclusive = inhibition above about 70% without an active follow-up result; inactive = below that.
# Assay: M. tuberculosis growth inhibition, HTS (AID 449762);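 note: bacterial growth assessed after seven days of incubation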
# Conditions: M. tuberculosis H37Rv growth inhibition, 7H9 media; at 25 µM; hits give high values
row,SMILES,inhibition
1,NC(=S)N/N=C/c1c(O)ccc2ccccc12,-0.33%
2,CN(C)/N=C/c1c(O)ccc2ccccc12,27.8%
3,CCCN(CCC)C(=O)c1ccc2nc(-c3ccc(OC)c(OC)c3)c(-c3ccc(OC)c(OC)c3)nc2c1,-2.59%
4,CC1CCCN(C(=O)Cc2cccc3ccccc23)C1 (centres undefined),7.05%
5,CCN(c1ccccc1)S(=O)(=O)c1cccc(C(=O)Nc2ccc(C)cn2)c1,-11.7%
6,COc1cccc(-c2cccc(NC(=O)C3CCN(C4CCOCC4)CC3)c2)c1,6.63%
7,O=C1C2C(C(=O)N1/N=C/c1ccc(N3CCCCC3)o1)C1C=CC2C12CC2 (centres undefined),6.38%
8,Cc1ccc(/C=N/N2C(=O)C3C(C2=O)C2C=CC3C23CC3)o1 (centres undefined),-4.61%
9,CC(C)(C)n1nnnc1C(c1ccc(Cl)cc1)N1CCCc2ccccc21 (centres undefined),-4.81%
10,N#C/C(=N\Nc1ccc(Cl)cc1)C(N)=S,59.5%
11,N#C/C(=N\Nc1ccccc1)C(N)=S,2.54%
12,Cc1ccc(C)c(N=Nc2nc3ccccc3n2C)c1,-4.4%
13,Cn1c(NN=O)nc2ccccc21,0.37%
14,CCCCCc1ccc(-c2cn(CN3C(=O)c4ccccc4C3=O)nn2)cc1,-0.74%
15,COC(=O)c1cc(COC(=O)c2ccc3ccccc3n2)oc1C,5.66%
16,O=C(Cc1ccc([N+](=O)[O-])cc1)Nc1ccc(Cl)cc1,-3.64%
17,CCc1cccc(NC(=O)Cc2ccc([N+](=O)[O-])cc2)c1,-1.32%
18,Fc1ccc(CSc2ccc3nnc(-c4cccnc4)n3n2)cc1,-5.63%
19,Cn1c(-c2ccc(=O)[nH]c2)nc2ccccc21,-2.91%
20,COC(=O)CC(NC(=O)c1ccco1)c1cccc2ccccc12 (centres undefined),-11%

row,SMILES,inhibition
1,CC(=O)O[C@H]1CC[C@H]2[C@@H]3CCc4cc(O)ccc4[C@H]3CC[C@]12C,3.79%
2,C[C@]12CC[C@@H]3c4ccc(O)cc4CC[C@H]3[C@@H]1CC[C@@H]2OC(=O)CCC(=O)O,5.59%
3,COc1ccc(/C=N/NC(=O)c2nonc2C)cc1,5.08%
4,COc1ccc(CCNC(=O)CSc2nn(-c3ccccc3)c(=S)s2)cc1,-1.49%
5,O=C(NC1CCCCC1)C(c1ccc2ncccc2c1)N(Cc1ccc2c(c1)OCO2)C(=O)c1cccs1 (centres undefined),7%
6,COc1ccc(C(=O)N(Cc2ccco2)C(C(=O)NC2CCCC2)c2ccc(O)cc2)cc1OC (centres undefined),-4.43%
7,COc1cc(C(=O)Nc2ccc3nc4n(c(=O)c3c2)CCCC4)ccc1Br,0.83%
8,O=[N+]([O-])c1ccc(CN2CCCCCC2)s1,-2.04%
9,O=[N+]([O-])c1ccc(N2CCN(Cc3ccccc3)CC2)s1,62.1%
10,CC(=O)N(CC1CCCO1)c1nnc(-c2cnccn2)s1 (centres undefined),-7.32%
11,CCOC(=O)C[N+](C)(C)CCOC1CC2CCC1(C)C2(C)C (centres undefined),0.01%
12,CCCOC(=O)C[N+](C)(C)CCOC1CC2CCC1(C)C2(C)C (centres undefined),-2.27%
13,CCN(CC)c1ccc(C=NCCNS(=O)(=O)c2ccc(C)cc2)cc1,-5.21%
14,CCOc1cc(/C=C2\COc3ccccc3C2=O)ccc1OCC(=O)N(C)C,36.2%
15,CCOc1cc(/C=N/Nc2nc3ccccc3[nH]2)cc(Br)c1OCC(=O)N(C)C,54.1%
16,Nn1c(SCC(=O)Nc2ccccc2)nnc1C1CCCCC1,-4.13%
17,CCO[C@H]1OC(C(=O)NC2CC2)=C[C@@H](c2csc3ccccc23)[C@@H]1CCCO,2.79%
18,O=C(CC1C(=O)NCCN1Cc1c(F)cccc1Cl)NC1CCCC1 (centres undefined),-8.1%
19,O=[N+]([O-])c1cc(Cl)ccc1N1CCN(c2cccc(C(F)(F)F)c2)CC1,12%
20,CN(C)CCCN(C(=O)c1ccc(S(=O)(=O)N2CCc3ccccc32)cc1)c1nc2ccc(F)cc2s1,2.5%

row,SMILES,inhibition
1,CN(C)CCCN(C(=O)c1ccc(S(=O)(=O)N2CCc3ccccc32)cc1)c1nc2ccc(Cl)cc2s1,6.05%
2,COc1ccccc1NC(=S)N(Cc1ccc(C(=O)O)cc1)Cc1ccc(OC)c(OC)c1,1.31%
3,O=C(NCc1n[nH]c(=S)n1-c1ccc(F)cc1)c1ccc(S(=O)(=O)N2CCCCC2)cc1,0.39%
4,CCCNC(=O)c1ccc(Cn2cc(-c3ccc(OC)cc3)nc2C(C)N)cc1 (centres undefined),-9.06%
5,Cc1ccc(CNC(=O)c2ccc(Cn3cc(-c4ccc(C)cc4)nc3-c3ccncc3)cc2)cc1,8.49%
6,O=C(NCCc1ccccc1Cl)C1CCC(=O)N(C2CCCCCC2)C1 (centres undefined),4.37%
7,COc1cc(OC)cc(C(=O)NCCSC2CCCCC2)c1,1.7%
8,C=CCc1ccccc1OCC(O)CN1CCN(c2ccc(C)cc2)CC1 (centres undefined),8.24%
9,COC(=O)c1ccccc1C(=O)N(Cc1cccnc1)CC1CCCN(C2CCCCC2)C1 (centres undefined),2.83%
10,O=C(c1cc2ccccc2[nH]1)N(Cc1cccnc1)CC1CCCN(C2CCCCC2)C1 (centres undefined),58%
11,CCN(C(=O)c1ccccc1F)c1nc(-c2ccc(OC)cc2)cs1,5.39%
12,CCc1c(C)c2ccc(OCC(N)=O)cc2oc1=O,4.28%
13,CCOC(=O)CCc1c(C)c2ccc(OCC(=O)OC(C)C)cc2oc1=O,26.9%
14,COCCCNc1nc2cc(OC)c(OC)cc2c2nc(-c3ccccc3)nn12,13%
15,CCN(CC)CCCNc1nc2ccccc2c2nc(-c3ccncc3)nn12,-0.63%
16,CCCCCCCCCCCC(=O)N1CC(=O)NC(=O)C1,-0.85%
17,CC(C)CCN1CC(=O)N2[C@@H](Cc3c([nH]c4ccccc34)C2(C)C)C1=O,1.66%
18,c1ccc(Oc2nc(-c3cccnc3)nc3ccccc23)cc1,13.2%
19,Cc1ccc(Oc2nc(-c3cccnc3)nc3ccccc23)c([N+](=O)[O-])n1,3.26%

# — PubChem BioAssay AID449762 (Southern Research Specialized Biocontainment Screening …, 2010)
